Results taken from PubChem BioAssay AID717 (Columbia University Molecular Screening Center, 2007).
Out of some 91,000 compounds screened, about 40 (0.04%) were called active. No stated cut-off is given here; in the data, active means activation above about 37%; inactive means the rest. The list is a sample of the results.

What follows are compounds tested against Bifunctional epoxide hydrolase 2 (Homo sapiens) (UniProt P34913) (assay: soluble epoxide hydrolase activators, primary screen, biochemical, human sEH (AID 717)). Conditions: purified human sEH enzymatic activity, activator screen; at 2 µM; active compounds read high.
Sequence of Bifunctional epoxide hydrolase 2 (Homo sapiens) (P34913 whole entry, looked up): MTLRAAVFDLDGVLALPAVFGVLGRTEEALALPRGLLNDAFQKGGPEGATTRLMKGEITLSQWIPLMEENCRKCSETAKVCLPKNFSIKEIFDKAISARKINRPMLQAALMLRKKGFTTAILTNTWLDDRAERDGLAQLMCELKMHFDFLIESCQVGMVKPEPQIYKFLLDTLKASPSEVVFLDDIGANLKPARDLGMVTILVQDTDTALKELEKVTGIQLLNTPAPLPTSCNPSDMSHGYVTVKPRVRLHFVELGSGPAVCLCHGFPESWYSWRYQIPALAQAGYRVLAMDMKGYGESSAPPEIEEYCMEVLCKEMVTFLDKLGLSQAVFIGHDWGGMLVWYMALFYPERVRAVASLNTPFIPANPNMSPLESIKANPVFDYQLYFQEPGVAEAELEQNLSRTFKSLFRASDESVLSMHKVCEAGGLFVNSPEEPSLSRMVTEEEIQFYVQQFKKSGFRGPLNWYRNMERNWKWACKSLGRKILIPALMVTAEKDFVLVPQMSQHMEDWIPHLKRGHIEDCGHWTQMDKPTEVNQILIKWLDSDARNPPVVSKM

activation, inactive:
COc1ccc(C)cc1NC(=O)CCC(=O)Nc1nnc(C(F)(F)F)s1 -15.1%
Cc1nnsc1S(=O)(=O)Cc1ccccc1Cl -3.8%
CCCCNC(=O)c1onc(CSc2cccc(OC)c2)c1C(=O)O 11.8%
CS(=O)(=O)N1CCN(c2ccc(C(=O)NC3C4CC5CC(C4)CC3C5)cc2[N+](=O)[O-])CC1 (configuration not stated) 8.8%
C(=N/N1CCN(c2ccccc2)CC1)/c1cccs1 4.8%
COCCCNC(NC(=O)c1ccc(C)cc1)C(Cl)(Cl)Cl (configuration not stated) 18.3%
CCOC(=O)C1=C(CN2CCc3ccccc32)NC(=O)NC1c1cc(C)ccc1C (configuration not stated) 7.8%
Nc1ccc(-c2sc(N)nc2-c2ccccc2)cc1 10.7%
COCC(C)NC(=O)c1ccc(-n2nc(C(F)(F)F)cc2-c2cccs2)cc1 (configuration not stated) 3.4%
CC(=O)c1cn(CCCCCCCCCCn2cc(C(C)=O)c(=O)[nH]c2=O)c(=O)[nH]c1=O 3.2%
Cc1csc(=NC(=O)c2ccccc2)n1CCO 7.3%
CCc1ccc(C(=O)CSc2nnc(C)c(=O)[nH]2)cc1 -0.4%
CCCn1nnnc1NC(=O)COc1ccc(Cl)cc1C 36.8%
COc1ccccc1CNC(=O)c1ccc(SC)cc1OC 1%
Cc1nn(C)cc1/C=C1\CCC/C(=C\c2cn(C)nc2C)C1=O 11.7%
CCN(CC)c1nc(-c2ccccc2)cc(C(F)(F)F)c1C#N 30.7%
Nc1c(-c2cccc(Cl)c2)cnn1-c1cccc([N+](=O)[O-])c1 0.1%
O=c1c2ccccc2c(-c2ccc(Br)cc2)nn1Cc1ccccc1 -4.3%
O=C(COC(=O)c1ccccc1NC(=O)c1ccco1)Nc1ccc2c(c1)OC(F)(F)O2 -28.9%
CCCCNCc1ccc(SC)cc1 -8.5%
NC(=O)N1CCCC1C(=O)Nc1ccc(Cl)c(Cl)c1 (configuration not stated) -4.5%
CCCCNC(=O)CSc1nc2ccc(NC(=O)CSc3nnc(COc4ccccc4C)n3C)cc2s1 -88.3%
Cc1cc(C(=O)OCC(=O)Nc2ccc(F)c(F)c2)c(C)o1 -9.4%
COc1ccc(CCNC(=S)NC(=O)/C=C/c2ccc(C)cc2)cc1OC 3.7%
CC1=NN(Cc2ccccc2)C(=O)/C1=C/c1ccc(N(C)C)cc1 4.2%
CCn1cc(C(=O)N/N=C(/C)c2ccc(F)cc2)c(=O)c2cc(F)c(N3CCCC3)cc21 11.6%
COc1ccc(NS(=O)(=O)c2ccc(NC(=S)NC(=O)CC(C)C)cc2)cc1 1.9%
O=C(NCCCN1CCOCC1)c1cc2c(s1)CCC2 -5.4%
O=C(CN1C(=O)NC(Cc2ccccc2)(Cc2ccccc2)C1=O)NCC1CCCCC1 11.9%
O=C(OCN1C(=O)c2ccccc2C1=O)/C(=C\c1ccco1)NC(=O)c1ccccc1 -78.7%
COC(=O)CNC(=O)c1ccccc1[N+](=O)[O-] 18.9%
CCOc1ccc(C(CCc2ccccc2)NC(=O)c2ccc(OC)c(OC)c2)cc1OCC (configuration not stated) 23.3%
CC(CNc1ccc([N+](=O)[O-])cc1)NC(=O)c1ccccc1Br (configuration not stated) 5%
C=CCn1c(-c2ccc(Cl)cc2)ccc(C#N)c1=O 2.9%
COc1ccc2c(c1)SC(C)CC2=O (configuration not stated) 13.9%
CC1(C)CC(=O)C(C=NCCN2CCN(C(=S)Nc3cccc(Cl)c3)CC2)=C(O)C1 -11.3%
Cc1ccc(-c2csc(N(Cc3ccco3)C(=O)c3cccs3)n2)cc1 11.6%
CCOC(=O)NNC(=O)c1ccc(Cl)cc1 0.5%
CC(Oc1ccc(Cl)cc1Cl)C(=O)/C=C/N(C)C (configuration not stated) -10%
COc1ccc(/C=N/Nc2nc3ccccc3c(=O)[nH]2)cc1 10%
O=[N+]([O-])c1ccc(NCCCN2CCOCC2)c(Cl)c1 -17.1%
Clc1ccc(-n2nnnc2CN2CCCCC2)cc1Cl -4%
C=CCOC(=O)C1=C(C)NC(C)=C(C(=O)OCC=C)C1c1cccs1 8.4%
COc1ccc(-c2cc(C(=O)n3cnc4ccccc43)c3ccccc3n2)cc1 11.7%
COc1cc(C(=O)N2CCN(C/C=C/c3ccccc3)CC2)cc(OC)c1C 11.7%
CCCCNC(=S)NNC(=O)c1cc(C)on1 -1.6%
CN(CC#CCC(c1ccccc1)c1ccccc1)C(C)(C)C -4.2%
CC(C)(C)c1cc2cccnc2n1Cc1ccccc1 -9.8%
COc1cc(C2C(C(=O)OCCC#N)=C(C)NC3=C2S(=O)(=O)c2ccccc23)cc(OC)c1OC (configuration not stated) -9%
c1ccc(CSc2ncnc3c2sc2nc(N4CCOCC4)c4c(c23)CCCC4)cc1 -8.4%
c1cnc(Nc2nc(-c3ccc4ccccc4c3)cs2)nc1 9.6%
c1ccc2c(CSCc3nc4ccccc4[nH]3)cccc2c1 -10.8%
CCOC(=O)c1c(NC(=O)c2ccc(N3CCOCC3)c([N+](=O)[O-])c2)sc(C)c1C -11.3%
O=C(CN1CCN(S(=O)(=O)c2ccc(Cl)s2)CC1)NCc1ccc(Cl)cc1 0.3%
COc1ccc(C(=S)Nc2ccccc2)cc1 -3.8%
Cc1nn(-c2ccccc2)c(Cl)c1C(=O)Nc1ccccc1 2%
O=C(CNC(=O)c1cc2c(s1)CCC2)Nc1ccccc1Br -12.2%
CCNC(=S)N1CCN(C(=O)c2ccco2)CC1 1%
COc1cc(/C=N/O)cc(Br)c1OS(=O)(=O)c1ccc(C)cc1 12.9%
CCOC(=O)COc1cc(OCC(=O)OCC)c2c(=O)cc(-c3ccccc3)oc2c1 15.3%
Cc1ccc(C(=O)NNC(=O)OC(C)(C)C)c(Cl)c1 2%
Cc1ccc(NC(=S)N/N=C2/CCCc3c(C)cc(C)cc32)cc1 9.9%
